According to the supplement of paper PMC9262897, “Low-cost anti-mycobacterial drug discovery using engineered E. coli” (Nature Communications, 2022):
Structures can show the parent of a compound that is named as a salt. ± gives the standard deviation of the averaged measurements.

What was measured:
Assay in all cases: growth (OD600 after 10 h); higher = more growth (less inhibition)
[1] = tested on: E. coli TESEC Alr+ wild-type control; conditions: compound 0.1 mM; raw OD600 reference: median of DMSO wells 0.241, cell-free background 0.041
Description: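 TESEC Mtb Alr E. coli, or the Alr+ wild-type control, in 384-well plates with Prestwick library compounds at 0.1 mM and 1% DMSO, across arabinose induction levels of 1E3 to 1E7 nM. Growth is read as OD600 after 10 h at 37 °C in triplicate biological replicates.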

E. coli TESEC Mtb Asd = conditions: compound 0.1 mM
Description: (§1)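 TESEC E. coli strains in which the native enzyme is deleted and replaced by arabinose-inducible Mtb Asd, DapB, CysH or TrpD, each grown in its selective medium. Strains were screened against the Prestwick library at 0.1 mM and 1% DMSO in 384-well format at low and high arabinose induction. Growth is read as OD600 after 10 h in triplicate.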

E. coli TESEC Mtb DapB = conditions: compound 0.1 mM
Description: as §1

[2] = tested on: E. coli TESEC Alr+ wild-type control; conditions: compound 0.1 mM; raw OD600 reference: median of DMSO wells 0.49, cell-free background 0.052
Description: (§2)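 TESEC Mtb Alr E. coli (ΔaraC ΔtolC ΔentC Δalr ΔdadX, arabinose-inducible Mtb Alr) or the Alr+ wild-type control strain, grown in defined M9-fructose medium without D-alanine in 96-well plates with Prestwick library compounds at 0.1 mM and 1% DMSO. Low Alr induction is 0.1 µM arabinose and high induction is 10 mM arabinose.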

E. coli TESEC Mtb Alr = conditions: compound 0.1 mM
Description: as §2

[3] = arabinose induction (level): High, raw OD600 reference: median of DMSO wells 0.331, cell-free background 0.041
[4] = arabinose induction (level): Low, raw OD600 reference: median of DMSO wells 0.417, cell-free background 0.041
[5] = arabinose induction (level): High, raw OD600 reference: median of DMSO wells […], cell-free background 0.041
[6] = arabinose induction (level): Low, raw OD600 reference: median of DMSO wells 0.227, cell-free background 0.041
[7] = arabinose 100 nM, raw OD600 reference: median of DMSO wells 0.413, cell-free background 0.052
[8] = arabinose 10000000 nM, raw OD600 reference: median of DMSO wells […], cell-free background 0.052

Compound | growth [1] | growth (E. coli TESEC Mtb Asd; [3]) | growth (E. coli TESEC Mtb Asd; [4]) | growth (E. coli TESEC Mtb DapB; [5]) | growth (E. coli TESEC Mtb DapB; [6]) | growth [2] | growth (E. coli TESEC Mtb Alr; [7]) | growth (E. coli TESEC Mtb Alr; [8])
COC(=O)C1=C(C#N)NC(C)=C(C(=O)OC(C)C)C1c1cccc([N+](=O)[O-])c1 (centres undefined) [Nilvadipine] | 0.148 ± 0.0031 | 0.16 ± 0.0063 | 0.325 ± 0.029 | 0.208 ± 0.019 | 0.214 ± 0.015 | 0.212 ± 0.16 | 0.429 ± 0.0067 | 0.06 ± 0.0039
CC(C)(C)NC[C@H](O)c1ccc(O)c(CO)c1 [Levalbuterol hydrochloride] | 0.235 ± 0.005 | 0.242 ± 0.05 | 0.32 ± 0.084 | 0.168 ± 0.033 | 0.179 ± 0.088 | 0.608 ± 0.014 | 0.4232 ± 0.00093 | 0.318 ± 0.01
CCSc1ccc2c(c1)N(CCCN1CCN(C)CC1)c1ccccc1S2 [Thiethylperazine dimalate] | 0.0403 ± 0.00055 | 0.0483 ± 0.0004 | 0.0464 ± 0.0011 | 0.0474 ± 0.0002 | 0.04737 ± 0.00025 | 0.0499 ± 0.0032 | 0.0513 ± 0.00084 | 0.0544 ± 0.0021
CCN(CC)CCCC(C)Nc1c2ccc(Cl)cc2nc2ccc(OC)cc12 (centres undefined) [Quinacrine dihydrochloride hydrate] | 0.0702 ± 0.00072 | 0.0701 ± 0.0057 | 0.0679 ± 0.006 | 0.156 ± 0.022 | 0.0986 ± 0.073 | – | 0.421 ± 0.0083 | 0.222 ± 0.025
Cc1cn([C@H]2C=C[C@@H](CO)O2)c(=O)[nH]c1=O [Stavudine] | 0.163 ± 0.01 | 0.157 ± 0.013 | 0.158 ± 0.0091 | 0.192 ± 0.015 | 0.178 ± 0.0066 | 0.512 ± 0.037 | 0.417 ± 0.011 | 0.218 ± 0.012
CC(C(=O)O)c1ccc2c(c1)Cc1cccnc1O2 (centres undefined) [Pranoprofen] | 0.238 ± 0.0049 | 0.315 ± 0.03 | 0.367 ± 0.0097 | 0.192 ± 0.008 | 0.198 ± 0.013 | 0.4398 ± 0.0017 | 0.415 ± 0.0046 | 0.316 ± 0.012
Cc1c(Cl)cccc1Nc1ncccc1C(=O)O [Clonixin Lysinate] | 0.181 ± 0.0096 | 0.19 ± 0.011 | 0.17 ± 0.0079 | 0.175 ± 0.019 | 0.207 ± 0.035 | – | 0.283 ± 0.023 | 0.173 ± 0.026
CCCC1C(=O)N2C(N(C)C)=Nc3ccc(C)cc3N2C1=O (centres undefined) [Azapropazone] | 0.226 ± 0.0057 | 0.195 ± 0.031 | 0.323 ± 0.064 | – | – | – | 0.399 ± 0.013 | 0.301 ± 0.0094
CNC(=C[N+](=O)[O-])NCCSCc1csc(CN(C)C)n1 [Nizatidine] | 0.241 ± 0.0083 | 0.368 ± 0.033 | 0.438 ± 0.012 | – | – | 0.561 ± 0.066 | 0.408 ± 0.015 | 0.342 ± 0.01
Cc1c(N(C)C)c(=O)n(-c2ccccc2)n1C [Amidopyrine] | 0.242 ± 0.0096 | 0.373 ± 0.017 | 0.41 ± 0.042 | 0.21 ± 0.017 | 0.254 ± 0.056 | – | 0.412 ± 0.0055 | 0.365 ± 0.037
CC(C)NCC(O)c1ccc2ccccc2c1 (centres undefined) [Pronethalol hydrochloride] | 0.245 ± 0.013 | 0.247 ± 0.045 | 0.431 ± 0.085 | 0.194 ± 0.015 | 0.225 ± 0.03 | – | 0.403 ± 0.012 | 0.351 ± 0.017
CCC(C)n1ncn(-c2ccc(N3CCN(c4ccc(OCC5COC(Cn6cncn6)(c6ccc(Cl)cc6Cl)O5)cc4)CC3)cc2)c1=O (centres undefined) [Itraconazole] | 0.25 ± 0.006 | 0.421 ± 0.0098 | 0.462 ± 0.049 | 0.182 ± 0.035 | 0.217 ± 0.017 | – | 0.441 ± 0.027 | 0.368 ± 0.015
O=C1C(=O)c2ccccc2C(O)=C1C1CCC(c2ccc(Cl)cc2)CC1 (centres undefined) [Atovaquone] | 0.171 ± 0.0064 | 0.271 ± 0.12 | 0.23 ± 0.017 | 0.199 ± 0.009 | 0.204 ± 0.015 | – | 0.442 ± 0.023 | 0.231 ± 0.025
Clc1ccc(Cn2c(CN3CCCC3)nc3ccccc32)cc1 [Clemizole hydrochloride] | 0.151 ± 0.0091 | 0.174 ± 0.038 | 0.135 ± 0.0075 | – | – | 0.452 ± 0.049 | 0.406 ± 0.011 | 0.185 ± 0.055
C=CC[N@@+]12CC[C@@]34c5ccccc5N5/C=C6/[C@H]7C[C@H]8[C@@]9(CC[N@@+]8(CC=C)C/C7=C/CO)c7ccccc7N(/C=C(/[C@@H](C[C@@H]31)/C(=C\CO)C2)[C@H]54)[C@@H]69 [Alcuronium chloride] | 0.214 ± 0.0094 | 0.159 ± 0.0074 | 0.184 ± 0.044 | 0.197 ± 0.027 | 0.196 ± 0.023 | – | 0.41 ± 0.013 | 0.351 ± 0.0099
C[C@H](CCC(=O)O)[C@H]1CC[C@H]2[C@@H]3[C@@H](O)C[C@@H]4C[C@H](O)CC[C@]4(C)[C@H]3CC[C@]12C [Urosiol] | 0.2 ± 0.0037 | 0.3936 ± 0.0024 | 0.363 ± 0.018 | 0.168 ± 0.012 | 0.206 ± 0.03 | – | 0.399 ± 0.0058 | 0.182 ± 0.019
Cc1ccccc1OCC(O)CO (centres undefined) [Mephenesin] | 0.258 ± 0.0026 | 0.416 ± 0.023 | 0.45 ± 0.025 | 0.197 ± 0.0078 | 0.239 ± 0.02 | – | 0.413 ± 0.0097 | 0.373 ± 0.0043
N=C(N)N/N=C/c1c(Cl)cccc1Cl [Guanabenz acetate] | 0.189 ± 0.012 | 0.31 ± 0.039 | 0.432 ± 0.026 | 0.194 ± 0.0026 | 0.258 ± 0.065 | – | 0.408 ± 0.0073 | 0.318 ± 0.011
Nc1nc2c(ncn2COC(CO)CO)c(=O)[nH]1 [Ganciclovir] | 0.236 ± 0.0046 | 0.314 ± 0.011 | 0.411 ± 0.019 | – | – | 0.473 ± 0.057 | 0.417 ± 0.016 | 0.365 ± 0.0063
CC(=O)[C@H]1CC[C@H]2[C@@H]3CC=C4C[C@@H](O)CC[C@]4(C)[C@H]3CC[C@]12C [Pregnenolone] | 0.166 ± 0.0078 | 0.168 ± 0.026 | 0.343 ± 0.034 | 0.191 ± 0.0035 | 0.184 ± 0.009 | – | 0.398 ± 0.0084 | 0.2327 ± 0.0018
CN(C/C=C/C#CC(C)(C)C)Cc1cccc2ccccc12 [Terbinafine] | 0.214 ± 0.0072 | 0.296 ± 0.046 | 0.41 ± 0.037 | – | – | – | 0.145 ± 0.035 | 0.0574 ± 0.0026
NS(=O)(=O)c1cc(C(=O)O)c(NCc2ccco2)cc1Cl [Furosemide] | 0.244 ± 0.0029 | 0.353 ± 0.011 | 0.408 ± 0.054 | – | – | – | 0.406 ± 0.012 | 0.353 ± 0.014
Nc1nc(N)c2nc(-c3ccccc3)c(N)nc2n1 [Triamterene] | 0.135 ± 0.0027 | 0.235 ± 0.014 | 0.411 ± 0.015 | – | – | 0.422 ± 0.0047 | 0.416 ± 0.0074 | 0.122 ± 0.016
Nc1nc(/C(=C/CC(=O)O)C(=O)N[C@@H]2C(=O)N3C(C(=O)O)=CCS[C@H]23)cs1 [Ceftibuten] | 0.146 ± 0.0038 | 0.158 ± 0.0053 | 0.0769 ± 0.00091 | 0.188 ± 0.021 | 0.231 ± 0.034 | – | 0.0471 ± 0.00072 | 0.273 ± 0.01
Cc1ncc(C[n+]2csc(CCO)c2C)c(N)n1 [Thiamine hydrochloride] | 0.246 ± 0.0087 | 0.354 ± 0.062 | 0.418 ± 0.062 | – | – | 0.451 ± 0.011 | 0.42 ± 0.0059 | 0.362 ± 0.02
